According to PubChem BioAssay:

Assay: S6 kinase pathway phospho-S6 level changes – cell-based, A549, cytoblot, luminescence, serum-stimulated, primary screen (AID 1158);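 also: serum-stimulated A549 lung adenocarcinoma cells; signal is phosphorylated S6 detected by cytoblot immunostaining with HRP secondary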
Details: 5 h, higher = more signal

Row | Compound | z-score
1 | COc1cc(CO)cc(I)c1O[C@H]1C=C(C(=O)NCCO)C[C@@H](N(CC2CCCCC2)C(=O)c2cc3ccccc3oc2=O)[C@@H]1O | -0.0608
2 | C=C(CCCC)/C(=C/C[C@@H](OC(=O)c1ccncc1)c1cccc(OCCO)c1)c1cc(C(=O)OC)ccc1OC | -0.365
3 | C=CCC(OC(C)=O)[C@@H]1[C@@H](N(Cc2ccc(-c3ccccc3)cc2)C(=O)c2ccc(-c3ccccc3)cc2)c2cc(OCCCO)ccc2N1C(=O)Cc1ccc(OC)cc1 (some centres not stated) | -0.192
4 | CC(=O)NCCCC[C@@H]1NC(=O)[C@H]2C[C@@H](C(=O)NCCCCCCN(C)C)[C@@H](c3ccc(O)cc3)N2C1=O | 0.144
5 | Cc1ccc(S[C@]2(C(=O)NC(C)C)CC(=O)N(C3Cc4ccccc4C3)[C@@H]2c2ccc(CO)cc2)cc1 | 1.95
6 | Cc1ccc(N2C(=O)c3ccccc3[C@](C)(C(=O)NCC(C)C)[C@@H]2c2ccc(CO)cc2)nc1 | -0.0528
7 | [N-]=[N+]=NCc1ccccc1C[C@]1(C(=O)N2CCCCC2)N=C(c2ccc(OCCCO)cc2)O[C@H]1c1ccccc1CN=[N+]=[N-] | -0.574
8 | C=C(CCCC)/C(=C/C[C@H](OC(=O)c1ccncc1)c1cccc(OCCO)c1)c1cc(C(=O)OC)ccc1OC | 1.21
9 | O=C(CS)NCCCCCCNC(=O)[C@@H]1C[C@@H]2C(=O)N[C@@H](Cc3ccccc3)C(=O)N2[C@@H]1c1ccc(O)cc1 | -0.113
10 | C=C(CCCC)C(=O)CC[C@@H](OC(=O)c1cccnc1)c1cccc(OCCO)c1 | -0.712
11 | COc1ccc([C@H]2C[C@H]3C(Br)=C[C@]2(OC)C(=O)[C@]32CO2)cc1 | -0.242
12 | C=C(C(=O)CC[C@H](OC(=O)c1ccccc1-c1ccccc1C(=O)O)c1ccc(CO)o1)C(C)C | 0.124
13 | C#CCCCON=C1C[C@@H](O)[C@@H](O)[C@@H]2[C@@H]3C(=O)N(Cc4ccc5c(c4)OCO5)C(=O)[C@@H]3CC[C@H]12 | -0.852
14 | COC(=O)c1ccc(C#CC(NP(=O)(c2ccccc2)c2ccccc2)c2ccccc2)cc1 (configuration not stated) | 0.806
15 | CCOC(=O)C1=CC[C@@H](c2ccc(-c3ccc(OCc4ccccc4)cc3)c(OC)c2)N(S(=O)(=O)c2ccc(C)cc2)[C@H]1c1ccccc1 | -0.533
16 | CC(c1ccccc1)C(O)C1C=CC2C(=O)N(C)C(=O)C2N1N(c1ccccc1)c1ccccc1 (configuration not stated) | -0.987

Row | Compound | z-score
17 | C=C[C@H](OC)[C@@H](OC(=O)Nc1ccc(SC)cc1)c1ccc(O)c(F)c1 | 0.461
18 | C=C(CCCC)C(=O)CC[C@@H](OC(C)=O)c1ccccc1OCCO | -0.0442
19 | CC(=O)NCCCC[C@@H]1NC(=O)[C@H]2C[C@@H](C(=O)NCCCCCCN(C)C)[C@@H](c3cccc(OCCO)c3)N2C1=O | 0.317
20 | CCCC=C(CCC)[C@@H](NS(=O)(=O)c1cccc(C(F)(F)F)c1)c1ccc(C(=O)OC)cc1 | 0.213
21 | O=C(NCc1ccccc1)[C@@]1(Cc2ccccc2)COC(c2ccc(OCCCO)cc2)=N1 | 0.366
22 | [N-]=[N+]=NCc1ccccc1[C@H]1OC(c2ccc(OCCCO)cc2)=N[C@@]1(Cc1ccccc1N=[N+]=[N-])C(=O)NCc1ccccc1 | -0.0679
23 | NC(=O)NCC#Cc1ccc2c(c1)[C@]1(C(=O)N2)[C@H](C(=O)N2CCCCCCC2)[C@H]2C(=O)O[C@H](c3ccccc3)[C@H](c3ccccc3)N2[C@@H]1c1ccccc1OCCO | 0.421
24 | C#CCNC(/C=C/c1ccccc1)CO (configuration not stated) | 0.168
25 | O=C1C2C=CC(C(O)C(c3ccccc3)c3ccccc3)N(Nc3ccc([N+](=O)[O-])cc3)C2C(=O)N1c1ccccc1 (configuration not stated) | -0.606
26 | C=C(CCCC)/C(=C/C[C@@H](OC(=O)c1ccncc1)c1ccc(CO)o1)c1cnc2ccccc2c1 | -0.349
27 | CCc1cccc(NC(=O)O[C@H]2[C@H](OC(=O)Nc3ccccc3)[C@@H](OC(=O)Nc3ccccc3)[C@@H](OC)O[C@@H]2CO)c1 | 0.211
28 | C=CC[C@]1(C(=O)N2CCCCC2)N=C(c2ccc(OCCCO)cc2)O[C@H]1c1ccccc1N=[N+]=[N-] | 0.0944
29 | C#C[C@H](O[Si](C#Cc1ccccc1)(C(C)C)C(C)C)c1ccccc1 | -0.801
30 | CCOC(=O)C1=CC[C@@H](c2ccccc2)N(S(=O)(=O)c2ccc(C)cc2)[C@H]1C | -0.343
31 | O=C(N1CCCCC1)[C@@]1(CCS(=O)(=O)c2ccccc2)N=C(c2ccc(OCCCO)cc2)O[C@H]1c1ccccc1 | 2.24
32 | CC(C)(C)OC(=O)CC[C@]1(C(=O)N2CCCCC2)N=C(c2ccc(OCCCO)cc2)O[C@H]1c1ccccc1 | 2.2
